PubChem BioAssay (NCATS)
Results filed as inconclusive are left out. A number with no mark means an inactive call. The call rests on the fitted dose curve; in most records, active means well fitted cell-killing curve with a large enough effect; inconclusive means small, poorly fitted or top-dose-only effect, or effect the other way; inactive means flat fitted curve, though single readings scatter.

Experiment: MultiTox-Fluor Cytotoxicity Assay - LYMP1-001 - Dead Cells (AID 946)
Conditions: LYMP1-001 lymphoblastoid cells, dead-cell protease fluorescence; series mostly up to 92.2 µM; cytotoxicity (dead cells): at the top concentration
How it was run: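 Cytotoxicity as increased dead-cell protease fluorescence (bis-AAF-R110, 485/520 nm), read 60 min after MultiTox-Fluor reagent. Human lymphoblastoid line exposed 16 h; Hill-fitted AC50, with DMSO as 0% and 15 uM tetraoctylammonium bromide as 100%.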

SMILES | cytotoxicity (dead cells) [%]
Oc1ccc(Cl)cc1Cc1cc(Cl)ccc1O | 2.77
CCCN(CCC)S(=O)(=O)c1ccc(C(=O)O)cc1 | -1.5
CCOc1ccc(NC(C)=O)cc1 | -8.58
NC(=O)c1ccccc1O | -11.2
COc1ccc(C(Cl)=C(c2ccc(OC)cc2)c2ccc(OC)cc2)cc1 | 6.79
COc1ccc(C(=O)c2ccccc2)c(O)c1 | -7.88
O=C(O)c1ccc(S(=O)(=O)N(Cl)Cl)cc1 | 9.64
